# Results as given in PubChem BioAssay AID1347414 (National Center for Advancing Translational Sciences (NCATS), 2020).
# Inconclusive results are not listed. Where a call stands in place of a potency, no number is given. Calls of active or inactive are those of the source. Calls follow the shape of the dose curve; as a rule, active = well fitted inhibition curve with a large enough effect; inconclusive = small, poorly fitted or top-dose-only effect; inactive = no such curve, though single readings can be large or run the other way.
# Experiment: qHTS to identify inhibitors of the type 1 interferon - major histocompatibility complex class I in skeletal muscle: Secondary screen by immunofluorescence; also: nearly all actives have a fitted effect of over 70% in size
# Settings: C25cl48 myoblasts, IFN-b induced HLA-ABC immunofluorescence, 24 h, Viability; series mostly up to 49.8 µM
# How it was run: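 Immortalized human myoblasts C25cl48 were stimulated with 4.0 ng/ml IFN-beta and exposed to an 11-point 1:3 compound titration, top 50 uM, for 24 h at 37 C. They were then fixed and immunostained for HLA-ABC, and quantified by laser scanning cytometry.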
# Potency is read from the fitted curve at half-maximal effect.
row,Structure (SMILES),Potency
1,CC[C@@]1(O)C(=O)OCc2c1cc1n(c2=O)Cc2c-1nc1cc(F)c(C)c3c1c2[C@@H](N)CC3,inactive
2,Cc1ccc(C(=O)Nc2ccc(CN3CCN(C)CC3)c(C(F)(F)F)c2)cc1C#Cc1cnc2[nH]ncc2c1,12.9 µM (active)
3,CS[C@H]1SC[C@@H]2C(=O)N(C)[C@H](C(C)C)C(=O)OC[C@H](NC(=O)c3cnc4ccccc4n3)C(=O)N[C@H](C)C(=O)N(C)[C@H]1C(=O)N(C)[C@H](C(C)C)C(=O)OC[C@H](NC(=O)c1cnc3ccccc3n1)C(=O)N[C@H](C)C(=O)N2C,inactive
4,CO[C@@H]1[C@@H](O)[C@H](O)[C@@H](n2c3c(Cl)cccc3c3c4c(c5c6cccc(Cl)c6[nH]c5c32)C(=O)NC4=O)O[C@H]1CO,inactive
5,CN(Cc1ccc(/C=C/C(=O)NO)cc1)CC12CC3CC(CC(C3)C1)C2,inactive
6,CC(C)c1cc(C(=O)N2Cc3ccc(CN4CCN(C)CC4)cc3C2)c(O)cc1O,inactive
7,COC(=O)C[C@](O)(CCCC(C)(C)O)C(=O)O[C@@H]1C(OC)=C[C@]23CCCN2CCc2cc4c(cc2[C@H]13)OCO4,inactive
8,CCc1c(-c2ccccc2C)nc2c(C#N)c[nH]n2c1=O,inactive
9,Cc1oncc1C(=O)Nc1ccc(C(F)(F)F)cc1,inactive
10,COc1cc(Nc2ncc(F)c(Nc3ccc4c(n3)NC(=O)C(C)(C)O4)n2)cc(OC)c1OC,inactive
11,Cc1cc(Nc2cc(CN3CCOCC3)c3nc(C)c(Cc4ccc(Cl)cc4F)n3n2)n[nH]1,20.5 µM (active)
12,CC(C)C[C@H](NC(=O)[C@H](Cc1ccccc1)NC(=O)c1cnccn1)B(O)O,inactive
13,CC(C)c1cnn2c(NCc3ccccc3)cc(N[C@@H](CO)[C@H](O)CO)nc12,inactive
14,NC(=O)Nc1sc(-c2ccc(F)cc2)cc1C(N)=O,inactive
15,Cc1cc(Nc2cc(NC(=O)c3c(Cl)cccc3Cl)ccn2)nc(N)n1,inactive
16,C[C@@]12O[C@@H](C[C@]1(O)CO)n1c3ccccc3c3c4c(c5c6ccccc6n2c5c31)CNC4=O,inactive
17,C=C1C(=O)O[C@@H]2[C@H]3O[C@]3(C)CC/C=C(\C)CC[C@@H]12,11.5 µM (active)
18,COC(=O)N[C@@H](C)CNc1nccc(-c2cn(C(C)C)nc2-c2cc(Cl)cc(NS(C)(=O)=O)c2F)n1,inactive

row,Structure (SMILES),Potency
1,C[C@]12CCC(=O)C=C1CC[C@H]1[C@@H]3CC[C@](O)(C(=O)CO)[C@@]3(C)C[C@H](O)[C@@]12F,inactive
2,CC(C)c1nn(-c2c(Cl)cccc2Cl)c2nc(Cc3ccc(OCCO)cc3)[nH]c(=O)c12,inactive
3,C#Cc1cccc(Nc2ncnc3cc(OC)c(OCCCCCCC(=O)NO)cc23)c1,inactive
4,OCCCNc1cc(-c2ccnc(Nc3cccc(Cl)c3)n2)ccn1,inactive
5,C=CCNC1=C2C[C@@H](C)C[C@H](OC)[C@H](O)[C@@H](C)/C=C(\C)[C@H](OC(N)=O)[C@@H](OC)/C=C\C=C(/C)C(=O)NC(=CC1=O)C2=O,inactive
6,O=C(/C=C/c1ccc2ccc(C(F)(F)F)cc2n1)c1ccncc1,3.64 µM (active)
7,CN(C)c1ccc(C(=O)NCCCCCCC(=O)NO)cc1,inactive
8,CCOC(=O)N1CCN(/[N+]([O-])=N/Oc2ccc([N+](=O)[O-])cc2[N+](=O)[O-])CC1,14.5 µM (active)
9,CCCC(=O)O[C@]1(C(=O)CO)CC[C@H]2[C@@H]3CCC4=CC(=O)CC[C@]4(C)[C@H]3[C@@H](O)C[C@@]21C,inactive
10,C[C@H](Nc1ncnc2nc[nH]c12)c1cc2cccc(Cl)c2c(=O)n1-c1ccccc1,inactive
11,CC(/C=C/C(=O)NO)=C\[C@@H](C)C(=O)c1ccc(N(C)C)cc1,inactive
12,CC(C)CC(=O)Nc1n[nH]c2c1CN(C(=O)C1CCN(C)CC1)C2(C)C,inactive
13,Fc1cccc(-n2cnc3c(NCc4nc5c(F)c(F)ccc5[nH]4)nc(N4CCOCC4)nc32)c1,inactive
14,Cn1ncc2cc(-c3cnc(N)c(Cl)c3N3CCC4(CCNC4=O)CC3)ccc21,inactive
15,Cc1nc(Nc2n[nH]c3c2CN(C(=O)N[C@H](CN(C)C)c2ccccc2)C3(C)C)c2sccc2n1,inactive
16,O=[N+]([O-])c1ccc2c(c1)S(=O)(=O)C=C2,5.14 µM (active)
17,O=C1Nc2ccccc2C1(c1ccc(O)cc1)c1ccc(O)cc1,inactive
18,C[C@H](NC(=O)/C(C#N)=C/c1cccc(Br)n1)c1ccccc1,12.9 µM (active)
